Legend:
Experiment in all cases: PBM binding z-score (relative to random genomic background probes); higher = stronger binding; sequences stand for … in GC…GCGATTGACAGCGTAGAATGAAGG
[1] = system: FXR:RXRa (NR concentration 270 nM, RXRa partner concentration 90 nM)
Outline: (§1)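 On custom Agilent 4×180K arrays, double-stranded probes with 34-nt variable regions carried direct-repeat seeds, single-nucleotide variants, half-site ablations or random human genomic background. Ligand-free nuclear receptor dimers were applied for 1 h, and binding was read with antibodies against each partner (one per run). Binding z-scores come from regression-normalized fluorescence, with the random background probes as reference.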

[2] = system: LXRa:RXRa (NR concentration 270 nM, RXRa partner concentration 90 nM)
Outline: as §1

[3] = system: LXRa homodimer (NR concentration 270 nM)
Outline: as §1

[4] = system: LXRb:RXRa (NR concentration 270 nM, RXRa partner concentration 90 nM)
Outline: as §1

[5] = system: LXRb homodimer (NR concentration 270 nM)
Outline: as §1

[6] = system: PPARa:RXRa (NR concentration 270 nM, RXRa partner concentration 90 nM)
Outline: as §1

[7] = system: PPARg:RXRa (NR concentration 180 nM, RXRa partner concentration 90 nM)
Outline: as §1

[8] = system: PPARg:RXRa 270nM:90nM, anti-RXR (NR concentration 270 nM, RXRa partner concentration 90 nM)
Outline: as §1

[9] = system: PPARg:RXRa 30nM:10nM, anti-RXR (NR concentration 30 nM, RXRa partner concentration 10 nM)
Outline: as §1

[10] = system: PPARg:RXRa 90nM:30nM, anti-RXR (NR concentration 90 nM, RXRa partner concentration 30 nM)
Outline: as §1

Row | Sequence | PBM binding z-score [1] | PBM binding z-score [2] | PBM binding z-score [3] | PBM binding z-score [4] | PBM binding z-score [5] | PBM binding z-score [6] | PBM binding z-score [7] | PBM binding z-score [8] | PBM binding z-score [9] | PBM binding z-score [10]
1 | ATAACGAGGGCAATGAGTTGATAGCACGGGTGGC | 0.269 | 0.688 | -0.402 | 0.00885 | 0.11 | 1.23 | 1.8 | 1.31 | 0.221 | 0.999
2 | GCAGACAGGTGAAACGCAGGTAACTCCGGGTGGC | -0.276 | 0.017 | -0.496 | -0.36 | -1.37 | 0.805 | 0.312 | 0.0906 | -0.41 | -0.188
3 | CCAGACAGGTGAGAAGGTAACTCATCCTCGATTA | 0.223 | 0.195 | 0.213 | 0.16 | -0.283 | 0.773 | 0.558 | 0.703 | 0.0272 | 0.508
4 | AGTCAAAGTTCATCTAGGTAACGTCAGATATGCT | 6.97 | 6.1 | 5.62 | 4 | 1.91 | 4.87 | 6.42 | 6.54 | 3.63 | 5.58
5 | TTACCAAGATGAAAGGTCGTTGATGCACGCCTTG | 1.32 | 1.82 | 0.225 | 1.6 | -0.121 | 3.04 | 3.53 | 5.28 | 3.89 | 5.86
6 | CCTACTGGGCCAACGGTCATTGATTCCAATGCTC | 0.0438 | -0.079 | 0.674 | -0.198 | -0.607 | 2.53 | 5.23 | 6.24 | 4.4 | 5.61
7 | AGAACGAGGGCAATGAGATGATAGCACGGGTGGC | 0.277 | 0.121 | -0.31 | -0.282 | -0.486 | 1.02 | 1.58 | 0.593 | 0.201 | 0.528
8 | TGAATGAGTTTAAAGATCAGGGAACGTGGCGTCG | -0.0413 | 0.111 | -0.578 | -0.0738 | 0.209 | 0.791 | 0.824 | 1.77 | 1.35 | 1.46
9 | ATATGTAGGTTACATCCGGGCCATTCAGGCTATG | 0.546 | 2.67 | 0.422 | 1.05 | 0.287 | 3.13 | 5.08 | 4.09 | 1.51 | 3.05
10 | CCTTACGGCTCACTCCAGGTTATAGCATCGGAGT | 0.29 | 0.942 | 1.31 | 0.0567 | 0.303 | -0.0224 | 0.265 | -0.277 | 0.181 | -0.238
11 | CCTCTTAGTTGACCATAAGGGCAACCGAAGCTCG | 0.875 | 0.419 | 0.345 | 0.647 | 0.541 | 0.868 | 0.219 | 0.342 | -0.34 | 0.305
12 | TTACCAAGGTGAAAGGTCGTGGATGCACGCCTTG | 3.68 | 3.62 | -0.0355 | 3.01 | -0.715 | 5.66 | 9.46 | 8.31 | 7.31 | 8.54
13 | CAAACTGGGTCACCGGAAGGTCAAAGTCCGCATG | 5.54 | 5.51 | 3.33 | 5 | 0.871 | 5.73 | 9.06 | 7.43 | 4.95 | 7.29
14 | CGTCCACGGTCAATGCTAGGTCAGTGAAAGCATT | 0.638 | 1.1 | 0.946 | 0.337 | -0.956 | 0.778 | -0.0965 | 0.186 | -0.646 | -0.669
15 | CCTTACGGGTCACTGAAAGGTTATAGCATTTGGA | 5.83 | 4.87 | 0.976 | 4.17 | 0.221 | 5.59 | 5.13 | 5.03 | 2.12 | 3.38
16 | CATACAGGGTCAGCCAGGCCAGAGTAGGGACGGC | 4.87 | 3.33 | -0.255 | 2.24 | 0.282 | 4.45 | 3.65 | 3.21 | 0.666 | 2.01
17 | ATCGAAAGGTCGAAGGTGAGAATACCCACCCGAA | 4.1 | 3.81 | 0.0457 | 2.94 | 0.451 | 4.73 | 4.6 | 4.93 | 2.85 | 4.31
18 | TCCAGTAGGTTACCAATGGGGCATTCAGCTTTCT | 0.247 | 1.53 | -0.513 | 0.676 | -0.862 | 1.6 | 1.15 | 2.54 | 2.63 | 2.39
19 | GTACCAAGGTGAATAGGTCGTTCATGAGTAGGCG | 0.8 | 1.02 | 0.137 | 0.601 | -0.594 | 2.17 | 1.4 | 1.69 | 0.0443 | 0.958
20 | GCAGACAGCTGAAACGCAGGTAACTCAGGGTGGC | -0.689 | -0.548 | -0.369 | -1.06 | -1.49 | -0.559 | 0.436 | -0.461 | -0.695 | -0.928
21 | TCAGACAGGTTAAGGTAACTCAGGTACGCAGTCG | 1.49 | 2.63 | 0.305 | 1.79 | 0.039 | 1.93 | 0.858 | 2.5 | 4.03 | 3.21
22 | ATCTGTAGGTTAGCTGGGGTCATTCAGACTAGGC | 3.92 | 6.12 | 3.25 | 4.61 | 1.64 | 4.22 | 2.15 | 3.26 | 0.98 | 2.02
23 | CAAACTAGGTCAAGAGGTCCAAGTCCGCTTCCCG | 3.7 | 2.26 | 0.265 | 1.6 | 0.102 | 4.52 | 7.57 | 6.68 | 4.65 | 6.56
24 | ACTAGCAGGCCAAGGGTCACTCGAGATTAGTCCG | 2.44 | 2.89 | 0.209 | 2.6 | -0.293 | 4.51 | 7.9 | 7.44 | 6.36 | 8.11
